Test results: PubChem BioAssay AID1159580 (chemical genetic matrix, 2015)
Out of some 5,500 compounds screened, about 2,000 (36%) were called active. Inconclusive results (about 18%) are left out. Rule as the data show it: active = normalized growth mostly below about 0.91 (no sharp cut-off); inconclusive = no clear call, values can overlap the other calls; inactive = mostly above about 0.92. This is one part of the list.

Assay: chemical genetic growth profiling, strain panel (AID 1159580);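 also: tested at 20 µM; growth read once vehicle control cultures reached saturation at 30 °C; 1 = growth at the plate median or of vehicle wells; lower values mean less growth of the strain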
Details: growth OD

Measured: normalized growth

CC(=O)Oc1ccc(C(c2ccc(OC(C)=O)cc2)c2ccccn2)cc1
inactive: S. cerevisiae deletion strains, locus YJR075W, strain HOC1, active compounds read low 0.978 | S. cerevisiae deletion strains, locus YKL009W, strain mrt4, active compounds read low 0.985 | S. cerevisiae deletion strains, locus YKL068W, active compounds read low 1 | S. cerevisiae deletion strains, locus YKL085W, strain MDH1 (second series), active compounds read low 0.986 | S. cerevisiae deletion strains, locus YKL085W, strain MDH1, active compounds read low 0.986 | S. cerevisiae deletion strains, locus YKL160W, strain elf1, active compounds read low 1.03 | S. cerevisiae deletion strains, locus YKL190W, strain CNB1, active compounds read low 0.989 | S. cerevisiae deletion strains, locus YKR001C, strain vps1, active compounds read low 0.984 | S. cerevisiae deletion strains, locus YKR026C, strain gcn3, active compounds read low 1.01 | S. cerevisiae deletion strains, locus YKR091W, strain srl3, active compounds read low 1.02 | S. cerevisiae deletion strains, locus YLL001W, strain dnm1, active compounds read low 1.01 | S. cerevisiae deletion strains, locus YLL026W, active compounds read low 1.02 | S. cerevisiae deletion strains, locus YLL041C, strain sdh2, active compounds read low 1.03 | S. cerevisiae deletion strains, locus YLR027C, strain aat2, active compounds read low 1.02 | S. cerevisiae deletion strains, locus YLR039C, strain RIC1, active compounds read low 0.986 | S. cerevisiae deletion strains, locus YLR058C, strain SHM2, active compounds read low 0.984 | S. cerevisiae deletion strains, locus YLR102C, strain apc9, active compounds read low 0.995 | S. cerevisiae deletion strains, locus YLR113W, strain HOG1, active compounds read low 0.953 | S. cerevisiae deletion strains, locus YLR221C, strain rsa3, active compounds read low 1.02 | S. cerevisiae deletion strains, locus YLR258W, strain gsy2, active compounds read low 1.03 | S. cerevisiae deletion strains, locus YLR262C, strain YPT6 (second series), active compounds read low 1.01 | S. cerevisiae deletion strains, locus YLR262C, strain YPT6, active compounds read low 0.969 | S. cerevisiae deletion strains, locus YLR268W, strain sec22, active compounds read low 0.992 | S. cerevisiae deletion strains, locus YLR320W, strain mms22, active compounds read low 1 | S. cerevisiae deletion strains, locus YLR330W, strain CHS5, active compounds read low 0.988 | S. cerevisiae deletion strains, locus YLR342W, strain FKS1 (second series), active compounds read low 1.02 | S. cerevisiae deletion strains, locus YLR342W, strain FKS1, active compounds read low 1.01 | S. cerevisiae deletion strains, locus YLR357W, strain rsc2, active compounds read low 1.08 | S. cerevisiae deletion strains, locus YLR370C, strain arc18, active compounds read low 1.03 | S. cerevisiae deletion strains, locus YLR371W, strain rom2, active compounds read low 0.983 | S. cerevisiae deletion strains, locus YLR384C, strain iki3, active compounds read low 1.02 | S. cerevisiae deletion strains, locus YLR418C, strain cdc73, active compounds read low 0.999 | S. cerevisiae deletion strains, locus YML016C, strain PPZ1, active compounds read low 0.981 | S. cerevisiae deletion strains, locus YML032C, strain rad52, active compounds read low 0.998 | S. cerevisiae deletion strains, locus YML120C, strain ndi1, active compounds read low 1 | S. cerevisiae deletion strains, locus YML124C, strain tub3, active compounds read low 0.992 | S. cerevisiae deletion strains, locus YMR058W, strain fet3, active compounds read low 1.01 | S. cerevisiae deletion strains, locus YMR078C, strain ctf18, active compounds read low 0.985 | S. cerevisiae deletion strains, locus YMR125W, strain sto1, active compounds read low 1.02 | S. cerevisiae deletion strains, locus YMR129W, active compounds read low 1.02 | S. cerevisiae deletion strains, locus YMR205C, strain PFK2, active compounds read low 0.985 | S. cerevisiae deletion strains, locus YMR223W, strain ubp8, active compounds read low 0.987 | S. cerevisiae deletion strains, locus YMR231W, strain pep5, active compounds read low 1.02 | S. cerevisiae deletion strains, locus YMR263W, strain SAP30, active compounds read low 0.963 | S. cerevisiae deletion strains, locus YMR307W, strain GAS1, active compounds read low 0.934 | S. cerevisiae deletion strains, locus YNL067W, strain RPL9B, active compounds read low 0.965 | S. cerevisiae deletion strains, locus YNL071W, strain lat1, active compounds read low 1.01 | S. cerevisiae deletion strains, locus YNL183C, strain NPR1, active compounds read low 0.928 | S. cerevisiae deletion strains, locus YNL209W, strain ssb2, active compounds read low 1 | S. cerevisiae deletion strains, locus YNL233W, strain BNI4, active compounds read low 0.971 | S. cerevisiae deletion strains, locus YNL248C, strain rpa49, active compounds read low 1.03 | S. cerevisiae deletion strains, locus YNL250W, strain rad50, active compounds read low 0.98 | S. cerevisiae deletion strains, locus YNL271C, strain bni1, active compounds read low 0.985 | S. cerevisiae deletion strains, locus YNL298W, strain CLA4, active compounds read low 0.989 | S. cerevisiae deletion strains, locus YNL307C, strain MCK1, active compounds read low 0.989 | S. cerevisiae deletion strains, locus YNL322C, strain KRE1 (second series), active compounds read low 1.01 | S. cerevisiae deletion strains, locus YNL322C, strain KRE1, active compounds read low 1 | S. cerevisiae deletion strains, locus YNR049C, strain mso1, active compounds read low 1.01 | S. cerevisiae deletion strains, locus YNR052C, strain pop2, active compounds read low 0.997 | S. cerevisiae deletion strains, locus YOL012C, strain htz1 1.18 | S. cerevisiae deletion strains, locus YOL147C, strain pex11, active compounds read low 0.979 | S. cerevisiae deletion strains, locus YOR001W, strain rrp6, active compounds read low 0.973 | S. cerevisiae deletion strains, locus YOR061W, strain CKA2, active compounds read low 0.995 | S. cerevisiae deletion strains, locus YOR069W, strain VPS5, active compounds read low 0.989 | S. cerevisiae deletion strains, locus YOR070C, strain gyp1, active compounds read low 1 | S. cerevisiae deletion strains, locus YOR080W, strain dia2, active compounds read low 1.02 | S. cerevisiae deletion strains, locus YOR083W, strain WHI5, active compounds read low 1.02 | S. cerevisiae deletion strains, locus YOR106W, strain vam3, active compounds read low 1.05 | S. cerevisiae deletion strains, locus YOR136W, strain idh2, active compounds read low 0.975 | S. cerevisiae deletion strains, locus YOR144C, strain elg1, active compounds read low 0.984 | S. cerevisiae deletion strains, locus YOR184W, strain ser1, active compounds read low 1.01 | S. cerevisiae deletion strains, locus YOR231W, strain MKK1, active compounds read low 0.974 | S. cerevisiae deletion strains, locus YOR265W, strain rbl2, active compounds read low 1 | S. cerevisiae deletion strains, locus YOR270C, strain vph1, active compounds read low 1.02 | S. cerevisiae deletion strains, locus YOR290C, strain snf2, active compounds read low 1.04 | S. cerevisiae deletion strains, locus YOR316C, strain cot1, active compounds read low 0.984 | S. cerevisiae deletion strains, locus YPL051W, strain arl3, active compounds read low 1.01 | S. cerevisiae deletion strains, locus YPL078C, strain atp4, active compounds read low 1.01 | S. cerevisiae deletion strains, locus YPL106C, strain sse1, active compounds read low 1.03 | S. cerevisiae deletion strains, locus YPL240C, strain hsp82, active compounds read low 1.02 | S. cerevisiae deletion strains, locus YPL241C, strain CIN2, active compounds read low 0.996 | S. cerevisiae deletion strains, locus YPL256C, strain CLN2, active compounds read low 1 | S. cerevisiae deletion strains, locus YPR119W, strain clb2, active compounds read low 0.996 | S. cerevisiae deletion strains, locus YPR141C, strain kar3, active compounds read low 0.974 | S. cerevisiae deletion strains, locus YPR163C, strain tif3, active compounds read low 0.996 | S. cerevisiae deletion strains, locus YPR167C, strain met16, active compounds read low 0.989 | S. cerevisiae deletion strains, strain wtn01, active compounds read low 1.01 | S. cerevisiae strains, strain wild type, active compounds read low 1
